# MenB inh: blocks the Mycobacterium tuberculosis MenB enzyme. P9WNP5. MenB enzyme assay, absorbance read-out. inhibition, % (no concentration beside the values). hit rate 0.43% among 100,000. AID 540299; in the data active means inhibition above about 21%, passing the limit was not always enough
# AID504770: growth inhibitors of E. coli YBA685 in a screen for V. cholerae RctB (chromosome II replication) inhibitors. E. coli YBA685 rctB-dependent plasmid, OD600 growth, 3 h; active compounds read low. z-score (test concentration not listed). hit rate 0.27% among 130,000; in the data active means z-score below about -2, passing the limit was not always enough
# Polio RdRp inh: poliovirus RNA polymerase inhibition | P03300 | poliovirus polymerase elongation, fluorescence polarization; active compounds read low | % elongation, % (compound at 16.7 µg/mL) | hit rate 0.66% among 150,000; in the data active means % elongation below about 90%
# Target sequence (P03300 1749-2209 limits assumed): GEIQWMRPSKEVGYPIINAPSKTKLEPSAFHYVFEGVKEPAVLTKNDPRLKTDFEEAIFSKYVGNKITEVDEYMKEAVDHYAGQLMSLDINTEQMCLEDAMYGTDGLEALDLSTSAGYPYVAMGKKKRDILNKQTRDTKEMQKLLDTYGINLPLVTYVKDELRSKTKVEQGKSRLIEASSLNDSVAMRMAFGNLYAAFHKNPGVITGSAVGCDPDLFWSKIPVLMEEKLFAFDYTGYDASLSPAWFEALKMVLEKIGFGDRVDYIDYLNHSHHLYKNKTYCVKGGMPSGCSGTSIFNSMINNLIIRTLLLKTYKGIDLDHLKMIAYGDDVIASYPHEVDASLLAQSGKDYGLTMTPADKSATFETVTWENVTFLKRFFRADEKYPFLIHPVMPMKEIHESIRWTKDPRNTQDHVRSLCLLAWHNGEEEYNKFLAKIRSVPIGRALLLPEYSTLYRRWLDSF
# MbtI inh: MbtI salicylate synthase inhibition. P9WFX0. purified MbtI enzyme, fluorescence intensity read-out. inhibition, % (concentration not given with the values). hit rate 0.89% among 100,000; in the data active means inhibition mostly above about 56%, no sharp cut-off; inactive means mostly below about 77%
# * marks the source's active call; other numbers are inactive results; · = not tested or not shown; ! = repeats disagree. Most compounds without a hit are left out; they make up all but 1.4% or so of the library.
SMILES,MenB inh,AID504770,Polio RdRp inh,MbtI inh
Oc1ccccc1Oc1c(F)c(F)nc(N2CCOCC2)c1F,-9,-1.2,102,10
CC(C)CCNC(=O)c1ccc(N(C)S(C)(=O)=O)cc1,-14,0.95,97,2
CC(C)(C)c1cc(C(F)(F)F)nc(SCCNC(=O)c2cnn3cccnc23)n1,34*,-0.05,101,-15
Cc1c(-c2ccccc2)sc(N)c1C(=O)N1CCCCC1,-13,0.25,70*,84
CSc1[nH]c(=O)[nH]c(=O)c1C#N,-11,0.2,101,0
COc1ccc(-c2n[nH]c(=S)[nH]c2=O)cc1,-35,0.3,94,77*
COc1ccc(-c2cc(-c3ccccc3)c(C#N)c(SCC(O)CS(=O)(=O)Cc3ccccc3)n2)cc1 (stereo unspecified),·,·,108,·
CSc1ccc(C2CC(=O)N3CN(C)CSC3=C2C#N)cc1 (stereo unspecified),-22,0.75,99,92*
CCC(=O)c1cc(Cl)ccc1O,-3,-0.2,103,-3
O=c1[nH]c(CNCC2CCCO2)nc2ccccc12 (stereo unspecified),-36,-2.8,113,-8
O=C(N[C@@H](CO)[C@H](O)c1ccc([N+](=O)[O-])cc1)C(Cl)Cl,-5,-2.7*,101,-15
Cc1ccc(C)n1-c1cccc(C(=O)O)c1,-30,2.5,34*,·
CC(C)(C)c1cc(CCC#N)cc(C(C)(C)C)c1O,-7,0.15,105,-4
CCOc1ccc(C(=O)c2ccccc2C(=O)O)cc1OCC,6,1.8,47*,9
O=C1C2C3CC4C1C1C2CC3C41 (stereo unspecified),-8,-0.35,107,-2
CC(C)Oc1ccc(C(F)(F)F)cc1N,·,-1.3,·,·
COC(=O)c1c(NC(=O)COc2cc(C)c(Cl)c(C)c2)sc2c1CCCC2,·,·,90*,·
NC(=S)NNc1ccc(Cl)c(Cl)c1,-15,-0.85,95,95*
O=S1(=O)CCC(NC(=S)S)C1 (stereo unspecified),·,-1.6,101,96*
O=C1NC(=O)N(C2CCCCC2)C(=O)/C1=C/c1ccc(Br)cc1,-15,1.9,100,34
N#Cc1nc2[nH]c(-c3ccccc3)cc(=O)n2c1C#N,-4,0.1,90*,105
CCOc1ccc(NC(=O)CC(=O)Nc2ccc(OCC)cc2)cc1,-5,1.1,97,-1
Cc1nc(SCC(=O)Nc2ccc3c(c2)OCCCO3)n(C2CCCCC2)c1C,-26,-0.85,104,-8
CCCC(=O)c1ccc2[s+]c3ccccc3[n+](CCCN(C)C)c2c1,-38,-0.6,89*,·
Cc1ccc(S(=O)(=O)NC(=O)c2ccc(Cl)nc2Cl)cc1,·,-0.55,62*,-4
SMILES,MenB inh,AID504770,Polio RdRp inh,MbtI inh
O=C(C[n+]1cccc(C(=O)Nc2ccccc2)c1)c1ccc(N2C(=O)c3ccccc3C2=O)cc1,-89,-2.8,102,57*
O=C1C=CC(=O)N1c1ccc2c(c1)OCO2,23,-2*,102,99*
Nc1cc(=O)[nH]c(SCC(=O)Nc2ccccc2)n1,-12,-0.8,100,0
CCN(Cc1cc(Cl)cc(Cl)c1)C(=O)c1cnc(OC)cc1C(F)(F)F,-18,-0.15,107,-10
COc1ccccc1C(=O)NCC(=O)O,35*,-0.3,100,0
CC(C)(O)CC1(CO)CCCCC1,·,-0.55,·,·
O=C1CSC(=S)N1c1cccc(O)c1,·,-3.1*,·,·
CCC(=O)Nc1nnc2n1CCS2,·,·,107,·
Cc1ccc(N(CC(=O)Nc2ccccc2C(=O)NCc2ccco2)S(C)(=O)=O)cc1Cl,-14,1.2,21*,1
CCC(C(=O)N1CCCC1)n1nc(C)c2sc3ccccc3c2c1=O (stereo unspecified),7,-1.5,102,8
O=C(CCCN1C(=O)c2ccccc2C1=O)NC1=NCCS1,-17,-0.5,100,2
NC(=S)N1CCCC1,-16,0.15,97,-3
Cc1noc2nc(-c3cccs3)cc(C(=O)NNC3=NCCCCC3)c12,-2,0.5,100,2
COc1ccc(OC)c(S(=O)(=O)Nc2cccc(-c3ccc(N4CCCCC4)nn3)c2)c1,·,·,85*,·
Cc1cc(C)n(/N=C2/C(=O)Nc3ccc(Br)cc32)c(=O)c1C#N,-28,-0.25,100,-18
N/C(=N\OC(=O)N1CCOCC1)c1ccccc1,8,-2.7*,100,-3
CC(NC(=O)COc1ccccc1)C(=O)N1CCN(S(=O)(=O)c2cccs2)CC1 (stereo unspecified),-15,-0.2,97,7
CC(C)(C)c1ccc(O)c(N)c1,-23,-0.05,98,99*
CC1(C)CSC(=NC2CCCCC2)N1,·,1.1,102,-8
Cc1ccc(Cl)cc1N1CCN(C(=O)c2cnn(-c3ccc(Cl)cc3)c2C2CCNCC2)CC1,·,·,106,·
COc1ccc2c(c1)c1nc(N(C)C)nc3c1n2CCN3C,-28,2,6.0*,-48
CCN(CC)C(=S)Nc1ccc2oc(N(C)C)nc2c1,-7,-0.5,90*,·
Cc1sc2ncnc(SCc3ccccc3C#N)c2c1C,-24,3.2,101,14
COc1cc(C(=O)Nc2ccc(N3CCCCC3C)cc2)cc(OC)c1OC (stereo unspecified),-13,-0.85,101,5
Cc1ccc(CN2CCN(N=Cc3ccccc3O)CC2)c(C)c1,3,1.5,101,3
SMILES,MenB inh,AID504770,Polio RdRp inh,MbtI inh
CC(c1n[nH]c(=S)n1Cc1ccccc1)N(C)C (stereo unspecified),-25,0.15,98,59*
O=C(COC(=O)c1cc2ccccc2oc1=O)Nc1ncccn1,-21,1.1,88*,-96
CSc1nc2c(sc(=S)n2-c2ccccc2C)c(=O)n1-c1ccccc1C,-3,1.1,97,62*
O=C(CSc1ccc2c(c1)OCCO2)Nc1ccccc1,-9,-0.2,99,0
CC1=C(C)C(=O)C(NCC2CCCO2)=CC1=O (stereo unspecified),-119,-0.35,70*,20
COc1ccc2nc(N=C(N)N)nc(C)c2c1,4,0.7,65*,·
CN1CCCN(C(=O)c2cc(S(=O)(=O)N(C)c3ccc(F)cc3)ccc2Cl)CC1,-18,-0.45,97,-4
O=C(CO/N=C/c1ccccc1Cl)N1CCCCCC1,-20,-0.55,107,-6
CCc1nc2ccccc2nc1CC,10,2.2,106,1
CCN1CCN(C(=O)/C=C/c2cn(-c3ccccc3)nc2-c2cccnc2)CC1,-1,-0.75,102,20
CCC(=O)Nc1cccc2cccnc12,-9,1.4,102,6
O=c1c2c(nc3n1CCC3)sc1c(O)c(Br)ccc12,38*,1,100,10
O=C1/C(=C\c2ccccn2)SC(=S)N1CCc1ccc(Cl)cc1,·,-0.25,·,·
Cc1nc(-c2c(C)[nH]c3ccccc23)cs1,9,0,89*,87*
